The structures appear in SMILES notation. Where “and” joins values, the source holds several entries; their conditions need not be identical. Equal values may be shown once. The campaign covered roughly 340,000 compounds. About 5,100 (1.5%) were called active. Shown is part of a subset that was picked to be rich in actives. A number with no mark means an inactive call.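 How the source made its calls: active means mean Tm shift, scaled 0 neutral to 100 positive control, at about 1.3% or above, every replicate too (limit read from the data); inconclusive means no clear call, values can overlap the other calls; inactive means the rest.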

For this assay, the target named is Fibroblast growth factor 22 (Homo sapiens) (UniProt Q9HCT0). Put plainly: FGF22 ligand-induced thermal stabilization – biophysical, thermal shift, single point, FGF22 synaptogenesis inhibitor project, primary screen (AID 651658). The following applies: recombinant FGF22 thermal shift, SYPRO orange fluorescence; at 9.99 µM; stronger effect = higher value; percent of sucrose octasulfate shift, DMSO zero.
Fibroblast growth factor 22 (Homo sapiens), sequence (Q9HCT0 whole entry, looked up): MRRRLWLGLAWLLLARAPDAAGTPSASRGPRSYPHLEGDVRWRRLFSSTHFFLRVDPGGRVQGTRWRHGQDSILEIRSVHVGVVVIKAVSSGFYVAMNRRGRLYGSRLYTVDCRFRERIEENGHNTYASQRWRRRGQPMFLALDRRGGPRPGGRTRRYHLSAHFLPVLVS
`N#CCSc1nc(-c2ccccc2)nc2ccc(F)cc12`: the activity (Tm shift, normalised) was -0.193%.
Regarding `CO[C@H]1CN(C)C(=O)c2cc(NC(=O)C3CCC3)ccc2OC[C@H](C)N(CC2CCCCC2)C[C@@H]1C`, the activity (Tm shift, normalised) was 0.141%.
Turning to `COc1cccc(CN2CCNC(=O)C2CC(=O)N(C)CCc2ccccn2)c1` (stereo not drawn), the activity (Tm shift, normalised) was 43% (active).
On to `N#C[C@@H]1[C@@H](c2ccccc2)[C@H](CO)N1C(=O)c1cc(Cl)cc(Cl)c1`, for which the activity (Tm shift, normalised) was -0.051%.
As for `COC(=O)c1ccc(NC(=S)Nc2cccc(C)n2)cc1`, the figure is 42.2%; as for `O=C(C1CCCCC1)N1CC2(C1)[C@H](c1ccccc1)[C@@H](CO)N2CCC(F)(F)F`, -0.014%; as for `C[C@H]1CN([C@@H](C)CO)C(=O)c2c(c3ccccc3n2C)-c2ccccc2CO[C@@H]1CN(C)Cc1ccc2c(c1)OCCN2C`, -0.115%.
As for `C/C(=N\OC(=O)c1ccccc1)c1c(C)nc2cc(C)ccn12`, the figure is 44.6% (active).
Regarding `CN(C)C(=O)C[C@@H]1CC[C@H]2[C@@H](COC[C@H](O)CN2C(=O)c2ccncc2)O1`, the activity (Tm shift, normalised) was -0.192%.
As for `COc1ccc(NC(=O)CSc2nnc(Cc3ccccc3)c(=O)n2N)cc1`, the figure is -0.143%.
On to `CC(=O)O[C@]1(C(C)=O)CC[C@H]2[C@@H]3C=C(C)C4=CC(=O)CC[C@]4(C)[C@H]3CC[C@@]21C`, for which the activity (Tm shift, normalised) is -0.13%.
Consider `Cc1ccc(S(=O)(=O)N[C@H]2CCC[C@@H]2O)cc1`, for which the activity (Tm shift, normalised) was -0.275%.
For the compound `CCCC#Cc1cnc2c(c1)C(=O)N([C@H](C)CO)C[C@H](C)[C@H](CN(C)C(=O)Cc1ccncc1)O2`, the activity (Tm shift, normalised) is 0.077%.
To `CC(C)NC(=O)N(C)C[C@@H]1Oc2c(NC(=O)c3nc4ccccc4s3)cccc2C(=O)N([C@H](C)CO)C[C@H]1C` belongs 29.2% (active); to `CO[C@@H]1CN(C)C(=O)c2cc(NC(C)=O)ccc2OC[C@H](C)N(C(=O)CC2CC2)C[C@@H]1C`, 0.119%; to `O=C(C[C@H]1C[C@H]2c3cc(NC(=O)C4CCOCC4)ccc3O[C@H]2[C@@H](CO)O1)NCCN1CCCCC1`, 0.018%.
To `COc1cccc(S(=O)(=O)N2C[C@@H](O)COC[C@@H]3O[C@H](CC(=O)Nc4ccccc4)CC[C@H]32)c1` belongs -0.453%.
As for `OC[C@H]1[C@H](c2ccc(-c3cccnc3)cc2)[C@H]2CN(Cc3ccccn3)CCCCN21`, the figure is 1.51% (active).
Take `COc1ccccc1C(=O)Nc1ccc(Nc2ccccc2)cc1`: the activity (Tm shift, normalised) was -0.034%.
To `C[C@H]1CCCCO[C@H](CN(C)S(C)(=O)=O)[C@@H](C)CN([C@@H](C)CO)C(=O)c2cc(NC(=O)C3CCCCC3)ccc2O1` belongs -0.096%.
To `CO[C@@H]1CN(C)C(=O)c2cc(NC(=O)Nc3cccc(F)c3)ccc2OC[C@H](C)N(C)C[C@@H]1C` belongs -0.31%.
For the compound `Cc1ccc(-c2c[n+](CC(=O)Nc3ccccc3)c3n2CCC3)cc1`, the activity (Tm shift, normalised) is -0.075%.
As for `C[C@@H]1CN([C@H](C)CO)C(=O)Cc2cc(NC(=O)Cn3cnnn3)ccc2O[C@H]1CN(C)Cc1ccc(C(F)(F)F)cc1`, the figure is 1.38% (active); as for `CC(=O)N(C)C[C@@H]1Oc2cc(-c3ccncc3)ccc2S(=O)(=O)N([C@@H](C)CO)C[C@H]1C`, -0.496%; as for `O=C(c1cccc([N+](=O)[O-])c1)N1CCN(Cc2ccccc2)CC1`, 0.006%.
`O=C(C[C@H]1CC[C@@H](NC(=O)c2ccc(F)cc2)[C@@H](CO)O1)NCc1ccncn1`: the activity (Tm shift, normalised) is -0.132%.
With `CNC(=O)C[C@@H]1CC[C@@H]2[C@@H](COc3ccc(NC(=O)c4ccc5c(c4)OCO5)cc3C(=O)N2C)O1`, the activity (Tm shift, normalised) was -0.015%.
As for `COc1cc([N+](=O)[O-])ccc1NC(=O)CN1CCCC1`, the figure is 1.49% (active).
As for `CCC(=O)N1[C@@H](CO)[C@@H]2c3ccccc3N(C(=O)c3cnccn3)C[C@@H]21`, the activity (Tm shift, normalised) is -0.28%.
For the compound `COc1ccccc1NC(=O)CSc1nnc(CNC(=O)c2ccccc2F)o1`, the activity (Tm shift, normalised) is 0.09%.
For the compound `O=C(NCC1CC1)[C@@H]1[C@@H](CO)[C@@H]2Cn3c(ccc(-c4ccccc4)c3=O)[C@H]1N2C(=O)C1CC1`, the activity (Tm shift, normalised) was 0.292%.
Consider `CC=Cc1ccc2n(c1=O)C[C@H]1[C@H](CO)[C@@H](C(=O)NCc3ccncc3)N(Cc3cncnc3)[C@@H]21` (mixture of isomers), for which the activity (Tm shift, normalised) was -0.145%.
As for `O=C(c1ccc2c(c1)N(Cc1ccc(F)cc1)C(=O)c1ccccc1S2(=O)=O)N1CCN(c2ccccn2)CC1`, the figure is 44.2% (active); as for `C[C@H](CO)N1C[C@H](C)[C@@H](CN(C)S(=O)(=O)c2cn(C)cn2)Oc2ccc(N(C)C)cc2CC1=O`, 0.089%; as for `Cc1ccc(S(=O)(=O)Nc2nc(C)cc(-n3nc(C)cc3C)n2)cc1`, 0.134%.
As for `C[C@@H]1CN([C@H](C)CO)C(=O)Cc2cc(NC(=O)NC3CCCCC3)ccc2O[C@H]1CN(C)S(C)(=O)=O`, the figure is -0.091% and -0.115%; as for `CN1C(=O)c2cc(NC(=O)c3cnccn3)ccc2OC[C@H]2O[C@@H](CC(=O)NCC3CCCCC3)CC[C@@H]21`, -0.186%.
For the compound `COc1ccccc1/C=C/CN1CCC(CO)(Cc2ccccc2)CC1`, the activity (Tm shift, normalised) is 43.2% (active).
To `CCCCn1c(N)c(N(CC)C(=O)/C=C/c2ccco2)c(=O)[nH]c1=O` belongs 0.345%.
As for `COc1ccccc1CNC(=O)C[C@H]1C[C@@H]2c3cc(NC(=O)c4ccc5c(c4)OCO5)ccc3O[C@@H]2[C@H](CO)O1`, the figure is 0.258%.
For `O=C(c1cnn2ccccc12)N1CCc2ccccc21`, the activity (Tm shift, normalised) is -0.357%.
Turning to `CCCNC(=O)N1C[C@@H]2[C@H](c3ccccc31)[C@@H](CO)N2C(=O)NC(C)C`, the activity (Tm shift, normalised) was -0.334%.
As for `CCCNC(=O)C[C@@H]1CC[C@@H]2[C@H](COc3ccc(NC(=O)c4cc(F)cc(F)c4)cc3C(=O)N2C)O1`, the figure is 0.224%.
`CSc1ccc(/C=N\NC(=O)CC(=O)NC(C)C)cc1`: the activity (Tm shift, normalised) was 43.1% (active).
In the case of `Cc1cc(C)n(S(=O)(=O)c2cccc([N+](=O)[O-])c2)n1`, the activity (Tm shift, normalised) was -0.005%.
For `Cc1nc(Cl)c(C#N)c2c1CCCC2`, the activity (Tm shift, normalised) is -0.106%.
To `Cc1ccc(NC(=O)C(=O)NCc2ccc(/C=N/NC(=O)c3c(C)nc4cc(C)ccn34)o2)cc1` belongs 2.68% (active); to `O=C(CN1C(=O)S/C(=C\c2ccccc2Cl)C1=O)NC1C=CS(=O)(=O)C1` (stereo not drawn), 43.2% (active).
For `CCc1nnc(NS(=O)(=O)c2ccc(NC(=S)NC(=O)c3cccs3)cc2)s1`, the activity (Tm shift, normalised) was 0.364%.
As for `O=C(CC(F)(F)F)N1C[C@H]2[C@@H](c3ccccc31)[C@H](CO)N2C(=O)Cc1ccccc1`, the figure is -0.096%.
Take `CN(C)C(=O)c1ccc(NC(=O)COC(=O)c2cc3c(s2)CCCCC3)cc1`: the activity (Tm shift, normalised) is 0.188%.
To `COc1ccccc1OCCOc1ccc(/C=C2\C(=N)N3N=C(C)SC3=NC2=O)cc1` belongs -0.133%.
Turning to `C[C@@H]1CN([C@@H](C)CO)C(=O)Cc2cc(NC(=O)Nc3cccc4ccccc34)ccc2O[C@H]1CN(C)CC1CCCCC1`, the activity (Tm shift, normalised) is 0.094%.
As for `C[C@@H]1CCCCO[C@H](CN(C)S(=O)(=O)c2ccc(Cl)cc2)[C@H](C)CN([C@@H](C)CO)C(=O)c2cc(NS(=O)(=O)c3cn(C)cn3)ccc2O1`, the figure is -0.295%; as for `COc1ccc2c3c([nH]c2c1)[C@@H](CO)NCC31CN(S(=O)(=O)c2cccs2)C1`, 0.072%.
On to `O=C(C1CCCCC1)N1[C@H](CO)[C@@H](c2ccccc2)C12CN(Cc1cccc(Cl)c1)C2`, for which the activity (Tm shift, normalised) is -0.133%.
As to `CCN(CC)S(=O)(=O)c1ccc(Cl)c(C(=O)NCCN2CCOCC2)c1`, the activity (Tm shift, normalised) is -0.116%.
As for `Cc1ccc2[nH]cc(CCNC(=O)C3CCCCC3)c2c1`, the activity (Tm shift, normalised) was -0.161%.
As for `O=C(Nc1ccncc1)Nc1ccc(F)cc1`, the figure is 0.093%; as for `C[C@H](CO)N1C[C@H](C)[C@H](CN(C)C)Oc2ncc(-c3ccncc3)cc2C1=O`, -0.058%; as for `O=C(COc1ccc(Cl)cc1)NCc1nnc(SCC(=O)NCC2CCCO2)o1` (stereo not drawn), 42.9% (active).
To `C[C@H](CO)N1C[C@H](C)[C@@H](CN(C)S(=O)(=O)c2ccc(F)cc2)Oc2cc(C3=CCCC3)ccc2S1(=O)=O` belongs -0.123%.
As to `CCCSc1ccc([C@H]2N[C@@](Cc3ccccc3)(C(=O)OC)[C@H]3C(=O)N(C)C(=O)[C@@H]23)cc1`, the activity (Tm shift, normalised) is 0.041%.
As for `Cc1cc(C(=O)Nc2ccc3c(c2)C(=O)N(C)[C@H]2CC[C@H](CC(=O)NCC(F)(F)F)O[C@@H]2CO3)no1`, the figure is -0.217%; as for `S=C(Nc1ccc(Br)cc1Cl)N1CCC2(CC1)OCCO2`, 43.8% (active).
Take `O=C(CN(CC1CCCO1)C(=O)CNS(=O)(=O)c1ccc(Cl)cc1)NCc1ccccc1` (stereo not drawn): the activity (Tm shift, normalised) is -0.087%.
For the compound `O=S(=O)(N[C@@H]1CC[C@H](CCn2cc(C3(O)CCCC3)nn2)O[C@@H]1CO)c1ccc(Cl)cc1`, the activity (Tm shift, normalised) was -0.216%.
As for `COc1ccc(-n2c(C)cc(C(=O)COC(=O)c3cc(OC)c(OC)cc3NC(=O)c3cccs3)c2C)cc1`, the figure is 43.4% (active).
To `COc1ccc(CNC(=O)C2CCCC2)cc1` belongs -0.099%.
To `O=C(C[C@@H]1CC[C@@H](NC(=O)c2ccc3c(c2)OCO3)[C@H](CO)O1)NCc1ccc(Cl)cc1` belongs -0.267%; to `CCc1cccc(NC(=O)O[C@H]2[C@H](OC(=O)Nc3ccccc3-c3ccccc3)[C@H](OC(=O)Nc3ccccc3-c3ccccc3)[C@@H](OC)O[C@@H]2CO)c1`, -0.082%.
Turning to `COc1ccc(S(=O)(=O)Nc2ccc3c(c2)CC(=O)N([C@H](C)CO)C[C@H](C)[C@@H](CN(C)C(=O)NC(C)C)O3)cc1`, the activity (Tm shift, normalised) is -0.229%.
As for `COc1cccc(S(=O)(=O)N[C@H]2C=C[C@H](CC(=O)NCc3ccc(Cl)cc3)O[C@@H]2CO)c1`, the figure is 0.005%.
